Measurements: PubChem BioAssay (NCI)
This is part of a sample that, as a whole, favours compounds with a hit. Of some 83,000 tested, about 20% had one in any assay.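 Single-concentration screen, 48 h exposure, 96-well plates. Endpoint: percent growth. Below 10 = active.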

Tests used:
Test in all cases: NCI-60 one-dose screen, 48 h (100 = growth as untreated, 0 = no growth, -100 = all killed)
Conditions in all cases: 10 µM unless noted
SK-MEL-2 melanoma = test system: SK-MEL-2 melanoma
EKVX NSCLC = test system: EKVX NSCLC
SN12C renal = test system: SN12C renal
UO-31 renal = test system: UO-31 renal
TK-10 renal = test system: TK-10 renal
ACHN renal = test system: ACHN renal
CAKI-1 renal = test system: CAKI-1 renal
A498 renal = test system: A498 renal
CCRF-CEM leukemia = test system: CCRF-CEM leukemia
MOLT-4 leukemia = test system: MOLT-4 leukemia
RPMI-8226 leukemia = test system: RPMI-8226 leukemia
OVCAR-8 ovarian = test system: OVCAR-8 ovarian
OVCAR-5 ovarian = test system: OVCAR-5 ovarian
OVCAR-4 ovarian = test system: OVCAR-4 ovarian
SK-OV-3 ovarian = test system: SK-OV-3 ovarian
IGROV1 ovarian = test system: IGROV1 ovarian
OVCAR-3 ovarian = test system: OVCAR-3 ovarian
HS 578T breast = test system: HS 578T breast
NCI/ADR-RES ovarian = test system: NCI/ADR-RES ovarian
SR leukemia = test system: SR leukemia

Measured: growth

COC(=O)c1ccc2c(c1)nc(-c1ccc(Cl)cc1)n2-c1cc(C(C)(C)C)[nH]n1
inactive: SK-MEL-2 melanoma 31.6% | EKVX NSCLC 78.3% | SN12C renal 79.1% | UO-31 renal 41.9% | TK-10 renal 86.6% | ACHN renal 75.4% | CAKI-1 renal 50.4% | A498 renal 21.8% | CCRF-CEM leukemia 45.2% | MOLT-4 leukemia 41.8% | RPMI-8226 leukemia 56.8% | OVCAR-8 ovarian 83.1% | OVCAR-5 ovarian 121% | OVCAR-4 ovarian 81.4% | SK-OV-3 ovarian 104% | IGROV1 ovarian 54.2% | OVCAR-3 ovarian 41.9% | HS 578T breast 53.3% | NCI/ADR-RES ovarian 14.2%

COc1nccc2c(Sc3ccccc3)nc(N)nc12
inactive: SK-MEL-2 melanoma 101% | EKVX NSCLC 117% | SN12C renal 105% | UO-31 renal 75.3% | TK-10 renal 103% | ACHN renal 108% | CAKI-1 renal 106% | A498 renal 76.2% | CCRF-CEM leukemia 97.7% | MOLT-4 leukemia 94.5% | RPMI-8226 leukemia 93.2% | OVCAR-8 ovarian 101% | OVCAR-5 ovarian 107% | OVCAR-4 ovarian 99.7% | SK-OV-3 ovarian 114% | IGROV1 ovarian 114% | OVCAR-3 ovarian 119% | HS 578T breast 113% | NCI/ADR-RES ovarian 106%

Cn1c(=O)c2c(nc(N/N=C/c3ccccc3Cl)n2C)n(C)c1=O
inactive: SK-MEL-2 melanoma 81.6% | EKVX NSCLC 106% | SN12C renal 99% | UO-31 renal 81.5% | TK-10 renal 101% | ACHN renal 103% | CAKI-1 renal 97.8% | A498 renal 170% | CCRF-CEM leukemia 94.5% | MOLT-4 leukemia 95.7% | RPMI-8226 leukemia 111% | OVCAR-8 ovarian 98.6% | OVCAR-5 ovarian 95.7% | OVCAR-4 ovarian 115% | SK-OV-3 ovarian 110% | IGROV1 ovarian 102% | OVCAR-3 ovarian 119% | HS 578T breast 137% | NCI/ADR-RES ovarian 97.3%

O=C(N/N=C/c1ccc([N+](=O)[O-])o1)c1ccc(O)cc1
inactive: SK-MEL-2 melanoma 24.1% | EKVX NSCLC 71.2% | SN12C renal 29.4% | UO-31 renal 84.7% | TK-10 renal 125% | ACHN renal 66.5% | CAKI-1 renal 88.3% | A498 renal 112% | CCRF-CEM leukemia 34.6% | MOLT-4 leukemia 48.4% | RPMI-8226 leukemia 39.8% | OVCAR-8 ovarian 17.6% | OVCAR-5 ovarian 78.7% | OVCAR-4 ovarian 42% | SK-OV-3 ovarian 63.8% | IGROV1 ovarian 30.5% | OVCAR-3 ovarian 23.4% | NCI/ADR-RES ovarian 36.6%

CCCNCCC(C)=O
inactive: SK-MEL-2 melanoma 118% | EKVX NSCLC 89.6% | SN12C renal 102% | UO-31 renal 92.4% | TK-10 renal 101% | ACHN renal 106% | CAKI-1 renal 106% | A498 renal 94.2% | CCRF-CEM leukemia 107% | MOLT-4 leukemia 112% | RPMI-8226 leukemia 108% | OVCAR-8 ovarian 106% | OVCAR-5 ovarian 101% | OVCAR-4 ovarian 107% | SK-OV-3 ovarian 116% | IGROV1 ovarian 118% | OVCAR-3 ovarian 116% | HS 578T breast 89.9% | NCI/ADR-RES ovarian 100%

CCc1onc(-c2ccc(OC)cc2)c1-c1ccccc1OCCN(CC)CC
inactive: SK-MEL-2 melanoma 94.9% | EKVX NSCLC 85.2% | SN12C renal 91.4% | UO-31 renal 56.8% | TK-10 renal 92.2% | ACHN renal 92.9% | CAKI-1 renal 82.4% | A498 renal 63.3% | CCRF-CEM leukemia 75.6% | SR leukemia 66.5% | RPMI-8226 leukemia 91.3% | OVCAR-8 ovarian 96.3% | OVCAR-5 ovarian 91.5% | OVCAR-4 ovarian 90.8% | SK-OV-3 ovarian 101% | IGROV1 ovarian 83.3% | OVCAR-3 ovarian 96.8% | HS 578T breast 89.6% | NCI/ADR-RES ovarian 75.2%

NC(N)=N/N=C/c1cccc(Cl)c1Cl
inactive: SK-MEL-2 melanoma 106% | EKVX NSCLC 69.2% | SN12C renal 90.1% | UO-31 renal 66.3% | TK-10 renal 88% | ACHN renal 84.2% | CAKI-1 renal 59.1% | A498 renal 61.6% | CCRF-CEM leukemia 52.7% | MOLT-4 leukemia 47.6% | OVCAR-8 ovarian 87.5% | OVCAR-5 ovarian 85% | SK-OV-3 ovarian 80% | IGROV1 ovarian 86.5% | OVCAR-3 ovarian 72.8% | HS 578T breast 71.3% | NCI/ADR-RES ovarian 75.7%

O=C(Nc1cccc(C2=NCCN2)c1)c1ccc(N=Nc2ccc(C(=O)Nc3cccc(C4=NCCN4)c3)cc2)cc1
inactive: SK-MEL-2 melanoma 56.6% | EKVX NSCLC 62.6% | SN12C renal 49.9% | UO-31 renal 72.8% | TK-10 renal 40.2% | ACHN renal 52.4% | CAKI-1 renal 90.7% | A498 renal 66.3% | MOLT-4 leukemia 80.9% | SR leukemia 87.5% | OVCAR-8 ovarian 37.5% | OVCAR-5 ovarian 76.6% | SK-OV-3 ovarian 77.3% | IGROV1 ovarian 58.8% | OVCAR-3 ovarian 77.4% | HS 578T breast 65.2% | NCI/ADR-RES ovarian 100%
